# From the supplement of paper PMC4166925
# ± gives the standard deviation of the averaged measurements. Whole data set: some 33,000 sequences, median “E-score (dimensionless, -0.5 to 0.5)” near -0.049, cut for the highest 2% near 0.37. Many of the other results were omitted from the sample, so the highest values are more common in it than they were.
# System: T1, PmTbr T-box DNA-binding domain (GST fusion)
# T1 sequence: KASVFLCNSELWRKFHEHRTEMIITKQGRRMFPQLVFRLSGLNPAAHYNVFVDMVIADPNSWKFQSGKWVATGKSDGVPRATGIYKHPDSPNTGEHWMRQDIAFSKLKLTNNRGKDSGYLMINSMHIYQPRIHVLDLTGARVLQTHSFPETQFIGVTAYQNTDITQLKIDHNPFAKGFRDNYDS
# Assay: PBM E-score of 8-mer (E-score (dimensionless, -0.5 to 0.5)); Tbr is Tbrain of the sea star Patiria miniata (Pm) or the sea urchin Strongylocentrotus purpuratus (Sp); higher = stronger binding preference
# Details: the construct has about 5 more residues each side
# Method: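 Universal protein-binding microarray (Agilent AMADID 016060, 60-bp probes with a 35-bp variable region) incubated with 200 nM GST-fused Patiria miniata Tbr T-box DNA-binding domain (residues 272-466) in PBS pH 7.5. Scored for every ungapped 8-mer (given with its reverse complement) by the Universal PBM Analysis Suite as E-score (modified Wilcoxon-Mann-Whitney enrichment, range -0.5 to 0.5; >0.45 counts as bound) and Z-score of median probe intensity. Two replicate arrays (datasets 1 and 2).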
# 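Note: 200 nM protein in PBS on universal arrays averaged over duplicate arrays.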
row,Sequence,PBM E-score of 8-mer
1,AGTTAGGG,-0.128 ± 0.021
2,CCACCCTA,0.0728 ± 0.0043
3,TGCTCCAA,-0.162 ± 0.04
4,AGGGTGTC,0.435 ± 0.014
5,AATTCGCT,0.00911 ± 0.0077
6,AAAGACAA,-0.172 ± 0.069
7,AGTGCTAG,0.358 ± 0.0077
8,CCTTGGGC,-0.035 ± 0.01
9,ATGTGTCG,0.402 ± 0.0094
10,AATCGCGC,0.311 ± 0.024
11,CAGACAGC,0.0475 ± 0.042
12,AAGTGTTG,0.437 ± 0.006
13,CTAGCACC,0.449 ± 0.006
14,CTAATAGC,0.0155 ± 0.017
15,TAGCTCAA,-0.184 ± 0.04
16,TGCAGGAA,-0.153 ± 0.036
17,TATTCACA,0.411 ± 0.029
18,CGGCGCTA,0.239 ± 0.033
19,ATTGCAGC,-0.0944 ± 0.071
20,ATGGCAGA,-0.0257 ± 0.063
21,ATGGTGTA,0.104 ± 0.021
22,ACACTCTG,0.2899 ± 0.00065
23,ACTATGCT,0.00416 ± 0.025
24,CGTGACAG,0.27 ± 0.015
25,ATATTCTC,-0.0331 ± 0.008
26,CATCGCGC,0.262 ± 0.0094

row,Sequence,PBM E-score of 8-mer
1,ACATATCC,-0.0724 ± 0.065
2,AGCGTGAA,0.381 ± 0.004
3,GGGTGAAA,0.0558 ± 0.043
4,AGCCGACA,0.165 ± 0.007
5,ATTCACGC,0.4258 ± 0.0014
6,TAGCACCA,0.403 ± 0.015
7,GTCGCCAC,0.326 ± 0.0074
8,GATAGGCA,-0.121 ± 0.014
9,GTGTCAAA,0.448 ± 0.0094
10,CGAGTGTC,0.294 ± 0.018
11,AGTGTTTA,0.258 ± 0.043
12,GCCATTCA,0.104 ± 0.018
13,GTCATCAC,0.2787 ± 0.00098
14,GCCATAAA,-0.0292 ± 0.012
15,ATGGTGAG,0.223 ± 0.0051
16,CTCACCAA,0.211 ± 0.042
17,CTTGGAAA,-0.0932 ± 0.023
18,TCACCTCA,0.437 ± 0.00059
19,GCAACACC,0.455 ± 0.0097
20,GCCTGTGA,0.107 ± 0.014
21,ATAAGTGG,0.124 ± 0.042
22,AACAAGCT,-0.168 ± 0.035
23,CGCCTAAG,0.0221 ± 0.02
24,ATGCTCGG,0.00834 ± 0.022
25,CTAGTGCA,0.173 ± 0.0046
26,ACGATAAA,0.122 ± 0.051

row,Sequence,PBM E-score of 8-mer
1,AGTGTTAT,0.397 ± 0.016
2,CATCACAA,0.179 ± 0.006
3,AGTTGCGA,0.412 ± 0.0052
4,ACGCAGCT,0.109 ± 0.075
5,ACTAACAC,0.412 ± 0.007
6,AAGGTGGT,0.3415 ± 0.002
7,GCTCTATA,-0.25 ± 0.048
8,AACACGCT,0.197 ± 0.011
9,CGCCCTAC,-0.103 ± 0.061
10,GAAGGTAA,0.00393 ± 0.033
11,ATGGAGGA,-0.217 ± 0.015
12,AATCAACA,0.231 ± 0.033
13,GATGGTCA,-0.26 ± 0.0048
14,CACCTACC,0.413 ± 0.015
15,GTACTTAA,-0.16 ± 0.011
16,CTGTCAAA,0.266 ± 0.04
17,ATTAGCGG,0.121 ± 0.025
18,CACTTCCC,0.3321 ± 0.00048
19,ACGCGCGC,0.157 ± 0.033
20,CCAACAAC,0.0262 ± 0.0053
21,AGTTCACC,-0.0448 ± 0.0017
22,AACTGGAG,-0.0661 ± 0.0033
23,GATAACAA,0.212 ± 0.042
24,CCACCTAA,0.146 ± 0.058
25,ATCCACAG,-0.0977 ± 0.018
26,CACGTTGG,0.261 ± 0.0042

row,Sequence,PBM E-score of 8-mer
1,ACCCTTGC,0.0156 ± 0.051
2,AGGCGTTA,0.4486 ± 0.0021
3,CAGATGCG,-0.135 ± 0.048
4,AGTCACAC,0.462 ± 0.0029
5,ATACCTGC,0.0129 ± 0.047
6,ATGTCACC,0.385 ± 0.015
7,TACACCCA,0.129 ± 0.046
8,CATTCACA,0.385 ± 0.0049
9,GCAGGTAA,-0.0867 ± 0.05
10,ATGGTGTG,0.383 ± 0.0049
11,GCCCAACA,0.0617 ± 0.0082
12,AGACACCG,0.185 ± 0.012
13,ATGACCTC,-0.0665 ± 0.086
14,CTGACAAC,0.257 ± 0.012
15,CTACAGGC,-0.125 ± 0.0056
16,AATCACCT,0.311 ± 0.017
17,AGTCAAAG,-0.132 ± 0.081
18,TACACCTA,0.371 ± 0.026
19,AAGTGTTC,0.298 ± 0.012
20,AAACGGCA,0.0707 ± 0.068
21,GGGGCTGA,-0.1789 ± 0.00037
22,AACTTGTC,0.34353 ± 0.00012
23,ACAAGACC,0.0576 ± 0.017
24,CAATCTAC,-0.0883 ± 0.0018
25,AATCTAAA,-0.0399 ± 0.05
26,ATTAGGGG,-0.208 ± 0.071

row,Sequence,PBM E-score of 8-mer
1,TATAAGGA,-0.154 ± 0.073
2,GGGTGCGA,0.4765 ± 0.0031
3,CACTTGGC,0.236 ± 0.038
4,ATGTCAGC,0.00315 ± 0.0099
5,CGCTTCAG,-0.0405 ± 0.068
6,CGTTAGCA,0.394 ± 0.012
7,GGTGAGGA,0.364 ± 0.018
8,TAACAAGA,0.0263 ± 0.085
9,CACGCAAC,0.024 ± 0.02
10,AGTGACCA,0.0489 ± 0.11
11,GGTGAACA,0.00576 ± 0.0094
12,AGTGCTGC,0.0868 ± 0.0037
13,CATCGCAA,0.0368 ± 0.039
14,ACTTCTCC,-0.0311 ± 0.0014
15,GGTCGAGA,-0.252 ± 0.058
16,CTCAGAGA,-0.262 ± 0.012
17,ATCTCACA,0.372 ± 0.021
18,CATGACAC,0.389 ± 0.0048
19,AAGAAGTC,0.0125 ± 0.0032
20,CTTCGCGC,0.3742 ± 0.0014
21,CTCTTTTA,0.105 ± 0.092
22,ATGCGATC,-0.0333 ± 0.042
23,GAAGTGAA,0.219 ± 0.011
24,AGCACCTG,0.415 ± 0.0079
25,GAGGCGCC,0.269 ± 0.018
26,GCTGCGAC,0.137 ± 0.0089

row,Sequence,PBM E-score of 8-mer
1,GGTGGCAA,0.3882 ± 0.0017
2,CATTGCCG,0.0765 ± 0.039
3,TGTGAAAA,0.38 ± 0.057
4,AGTTGGCG,0.229 ± 0.039
5,CTCCATCA,0.123 ± 0.077
6,AAGTGCTC,0.0187 ± 0.018
7,ATGACAAC,0.241 ± 0.054
8,AAAACCTG,0.191 ± 0.063
9,CCTTCGCG,0.2566 ± 0.0012
10,AAGTGCGC,0.138 ± 0.026
11,ATGTTACA,0.0933 ± 0.047
12,GCAAGCCA,-0.221 ± 0.037
13,ATTGGGTC,-0.0189 ± 0.031
14,GGTGTTTA,0.399 ± 0.015
15,ACGTGTTA,0.442 ± 0.015
16,CCGACACG,0.261 ± 0.013
17,AAAGTGTA,0.147 ± 0.057
18,AATTGGTC,-0.139 ± 0.051
19,CACACTCA,0.3814 ± 0.0034
20,ACTCCTCG,0.219 ± 0.032
21,GCACCACA,0.133 ± 0.047
22,GCACGTGC,0.2695 ± 0.0011
23,CTCATCAC,0.249 ± 0.0053
24,GGTTAGCA,0.314 ± 0.027
25,CACCTCAA,0.395 ± 0.022
26,AAGGACTT,-0.228 ± 0.067

row,Sequence,PBM E-score of 8-mer
1,CTCAAATA,-0.321 ± 0.072
2,ACACGTCT,0.355 ± 0.021
3,CTTTGTCC,0.109 ± 0.0064
4,TGAGGGAA,-0.0537 ± 0.066
5,CGTGCGGA,0.0633 ± 0.03
6,ATTAACAG,0.143 ± 0.048
7,ACATCCGG,-0.0734 ± 0.061
8,GTATCTCA,0.138 ± 0.024
9,ACATTTCA,0.125 ± 0.0075
10,AAGCGCCC,-0.0238 ± 0.0037
11,ACGCAGTA,-0.0663 ± 0.018
12,CCTCGATC,0.0184 ± 0.014
13,CCACACAA,0.0617 ± 0.024
14,CGGTGACA,0.333 ± 0.0054
15,CAAGTGGC,0.268 ± 0.028
16,GACCTTGA,-0.166 ± 0.025
17,CGTGTGTC,0.204 ± 0.018
18,CGGTGGGA,-0.0368 ± 0.0018
19,AAACCAAG,-0.0652 ± 0.0092
20,GACCTCGA,-0.0343 ± 0.13
21,GCTAACAA,0.252 ± 0.013
